Most compounds without a hit are left out; they make up all but 3.3% or so of the library.
Vaccinia Venus – vaccinia inhibition (Venus reporter) | 330,000 compounds, 0.46% hits | Vaccinia virus Venus reporter expression, fluorescence | AID 720580 | Potency, µM (highest dose often 36.5 µM), most hits filed as inhibitors; calls by dose curve; tested in A549 cells; note: nearly all actives have a fitted effect of over 30% in size
Vaccinia mCherry – vaccinia inhibition (mCherry reporter); Potency, µM (doses to about 36.5 µM), actives largely listed as inhibitors; 310,000 compounds, 0.63% hits; AID 720579; Vaccinia virus mCherry reporter infection, fluorescence; calls by dose curve; tested in A549 cells; note: nearly all actives have a fitted effect of over 35% in size
HCV inh – blocks hepatitis C virus. Huh7.5.1 HCVcc-Cre infection, luciferase reporter, 44 h. Potency, µM (highest dose often 41.8 µM), usual class: inhibitors. 340,000 compounds, 3.4% hits. AID 651820; active = well fitted inhibition curve with a large enough effect; inconclusive = small, poorly fitted or top-dose-only effect, or another doubt; inactive = no such curve, though single readings can be large or run the other way
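A cell-based infection assay in which seeded cells (1,000 per well) receive test compound after 4 h, are inoculated with HCVcc-Cre at approximately 0.5 moi, and are incubated 44 h before luminescence detection.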
A number is an active result; – = inactive; ? = inconclusive; · = no result given; [ ] = dose if it differs, or a comment.

SMILES	Vaccinia Venus	Vaccinia mCherry	HCV inh
COc1ccc(OC)c(-c2cc(C(=O)Nc3c(C)nn(Cc4ccc(Cl)cc4)c3C)no2)c1	·	·	14µM
CCCNC(=O)c1ccc(COc2ccc(Cl)cc2)o1	·	·	–
O=C(Cc1cscn1)N1CCOc2ccc(CN3CCN(c4ccccn4)CC3)cc2C1	–	–	·
Cc1ccc(S(=O)(=O)N2CCN(c3ncnc4sccc34)CC2)cc1C	?	?	11µM
CCS(=O)(=O)N1CCC(c2nc3ccccc3[nH]2)CC1	·	·	–
Cc1cccc(N(CC(=O)NCc2ccc(F)cc2)C(=O)c2ccco2)c1	–	–	–
COc1cc(NC(=O)c2cc3ccccc3cc2OC)ccc1NC(=O)c1cccs1	·	·	3.2µM
COc1cc(CNCCO)cc(Br)c1OCc1ccccc1	·	·	–
O=C(Nc1ccc(F)cc1)Nc1csc2c1CCCC2	–	–	·
COc1cc(O)c(C(=O)c2ccccc2)cc1O	–	?	·
Cc1cc(C(=O)Nc2cccc(-c3ccc(N4CCOCC4)nn3)c2)ccc1[N+](=O)[O-]	–	?	10µM
CCOC(=O)CSC1=C(C#N)C(c2ccc(Cl)cc2)CC(=O)N1 (stereo not drawn)	–	–	?
Cc1ccccc1OCCn1cc(C(=O)C(=O)N2CCOCC2)c2ccccc21	–	–	–
Cc1ncc2c(c1CNC(=O)/C=C/c1cccs1)CCN(C(=O)c1ccc3c(c1)OCCO3)C2	–	–	·
CN(C)c1ccc(CN(C(=O)/C=C/c2ccco2)C2CCS(=O)(=O)C2)cc1 (stereo not drawn)	–	–	?
CCC(=O)NCCCCCCNC(=O)CC	–	–	–
CCOC(=O)c1c(C)[nH]c(C(=O)OCC(=O)Nc2sccc2C(N)=O)c1C	?	–	2.8µM
CCn1c(SCC(=O)N/N=C/c2ccc(OC)c(OC)c2)nc2ccccc21	–	–	–
COc1ccc2cc(C(C)C(=O)Nc3cccc(S(=O)(=O)N(C)C)c3)ccc2c1 (stereo not drawn)	?	–	25.1µM
OC1(c2ccc3c(c2)CN(Cc2ccco2)CCO3)CCN(c2ccccc2F)CC1	–	–	·
COc1ccccc1N1CCN(C(CNC(=O)c2ccc3c(c2)OCO3)c2cccnc2)CC1 (stereo not drawn)	?	–[1.46 µM]	11µM
COc1ccc(-c2csc(Nc3ncccc3C)n2)cc1	?	–	?
CCSc1nc2ccc(OC)cc2cc1C#N	–	–	10µM
COc1ccc(C(O)c2nc3ccccc3n2C)cc1OC (stereo not drawn)	–	?	2.8µM
COc1ccccc1-c1nnc(SCC(=O)c2ccc(F)cc2)n1-c1ccccc1	–	–	·
SMILES	Vaccinia Venus	Vaccinia mCherry	HCV inh
Cc1ccc(S(=O)(=O)CCC(=O)Nc2ccc(Br)cc2)cc1	–	–	–
COc1ccc2[nH]c(=O)c(CN(Cc3cccs3)S(=O)(=O)c3c(C)ccc4nsnc34)cc2c1	·	·	11µM
COc1cccc(-n2c(SCC(=O)Nc3cc(C)ccc3C)nc3c(oc4ccccc43)c2=O)c1	–	–	·
CCOC(=O)/C(C#N)=C(C)/C=C1\Sc2ccccc2N1CC	–	–	?
Nn1c(Nc2ccccc2)nc2sc3c(c2c1=O)CCC3	–	–	12.6µM
COc1ccccc1CNC(=O)c1cnc2ccccn2c1=O	–	–	–
Cc1cccc(C#Cc2ccccc2)n1	–	–	1.12µM
CCN(CC)S(=O)(=O)c1ccc(N/N=C/c2cccnc2)nc1	·	·	–
O=c1[nH]c(CN2CCN(S(=O)(=O)c3ccccc3C(F)(F)F)CC2)nc2sc3c(c12)CCCC3	–	–	–
O=C(Nc1ccc(Cl)cc1C(=O)Nc1ccncc1)c1ccco1	·	·	11.2µM
Cc1cc(C)n(-c2nc3ccccc3nc2Nc2ccc3[nH]c(=O)[nH]c3c2)n1	–	–	11.2µM
CN(C)c1ccc(/C=C/c2ccnc3ccccc23)cc1N	–	–	·
Cc1cc(C)n(-c2nc3ccccc3nc2Nc2ccc(Cl)c(Cl)c2)n1	–	–	·
COc1ccc2[nH]c(C)c(CCNC(=S)Nc3cc(C)ccc3C)c2c1	–	–	?
COc1ccc(OC)c(C(c2nnnn2Cc2ccco2)N2CCN(C)CC2)c1 (stereo not drawn)	·	·	–
CC(=O)c1cccc(N(C(=O)CNC(=O)c2ccco2)C(C(=O)NC2CCCC2)c2ccco2)c1 (stereo not drawn)	–	–	–
CC(=O)c1cccc(NC(=O)C2CCN(c3nnc(-n4cccc4)s3)CC2)c1	–	–	·
Cc1ccc(CN2[C@@H](CC3CCCCC3)COCCS2(=O)=O)cc1	–	–	–
CCOC(=O)N(C)c1c(CC)nc2c(OCc3ccc(C(F)(F)F)cc3)cccn12	–	–	·
Cn1c(O)c(/C=N/NC(=O)c2cc3ccccc3cc2O)c2ccccc21	?	7.9µM	?
COc1cccc(Oc2cn[nH]c2-c2ccc(O)cc2O)c1	–	?	?
Cc1ccc(C)c(N2CCN(C(=O)CCCOc3cc(=O)n(C)c4ccccc34)CC2)c1	·	·	10µM
COc1cccc(/C=N/Nc2snc(SC)c2C#N)c1O	7.9µM	10µM	?

High-throughput results from PubChem.
